The list is not random: actives were taken first. Their share in the collection is about 14%.
Pf growth 48h: P. falciparum growth inhibition at 48 hours (one generation); 310,000 compounds, 5.9% hits; AID 504832; P. falciparum luciferase growth in erythrocytes, 48 h; Potency, µM (doses to about 28.7 µM), most hits filed as inhibitors
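Parasite viability was followed by luminescence of a genomically integrated firefly luciferase. Cultures held 0.1% parasitemia at 2% hematocrit (final), incubated under 5% CO2 at 37 C.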
LASV entry inh: Lassa virus entry inhibition | AID 540256 | Lassa virus pseudotype entry inhibition, cell reporter | Potency, µM (series often up to 37.9 µM), usual class: inhibitors | 300,000 compounds, 1.2% hits; calls by dose curve; tested in HEK293 cells; also: nearly all actives have a fitted effect of over 50% in size
HCV inh: blocks hepatitis C virus | 340,000 compounds, 3.4% hits | Huh7.5.1 HCVcc-Cre infection, luciferase reporter, 44 h | Potency, µM (titrated, usually from 41.8 µM), usual class: inhibitors
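HCVcc-Cre virus at an moi near 0.5 was added right after compound to cells cultured 4 h from seeding (1,000 cells/well). Luciferase activity was determined 44 h later, 15 min after substrate addition at RT.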
Pf growth 96h: inhibits malaria parasite growth, 96 h. P. falciparum luciferase reporter growth, 96 h. Potency, µM (top dose mostly 28.7 µM), most hits filed as inhibitors. 320,000 compounds, 6.9% hits. AID 504834
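P. falciparum expressing integrated firefly luciferase grown in erythrocytes (2% hematocrit, 0.05% parasitemia final) with compounds for 96 hours at 37 C, 5% CO2. Growth inhibition read as loss of luminescence after adding luciferase detection reagent.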
Marburg entry inh: blocks Marburg virus binding to or entry into cells. Marburg virus pseudotyped entry inhibition, cell reporter. Potency, µM (titrated, usually from 37.8 µM), hits mostly inhibitors. 300,000 compounds, 1.8% hits. AID 540276; calls by dose curve; tested in HEK293 cells
HCMV antiviral: inhibitors of human cytomegalovirus; HFF cells, HCMV-luciferase reporter, 72 h; active compounds read low; activity change, negative = inhibition, % at 57.5 µM; 410,000 compounds, 4.5% hits; in the data active = activity change below about -60%; inconclusive = no clear call, values can overlap the other calls; inactive = above about -39%
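Luciferase read-out from HCMV-luciferase-infected HFFs (MOI 1 PFU/cell) 72 h post infection at 37C; compounds added after 16 h cell attachment; activity normalized between buffer-only basal and Salinomycin (10uM) inhibitor controls.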
Hits are given with their value; ! = repeats disagree. Unless noted, calls follow the shape of the dose curve; as a rule, active = well fitted inhibition curve with a large enough effect; inconclusive = small, poorly fitted or top-dose-only effect, or another doubt; inactive = no such curve, though single readings can be large or run the other way.

`O=Cc1ccc(OC(=O)CCCCC(=O)Oc2ccc(C=O)cc2)cc1` gave Pf growth 48h inconclusive, HCV inh inactive, Pf growth 96h 0.0033µM and HCMV antiviral inactive.
Screening CCC(C(=O)Nc1nc(C)c(C(=O)OC)s1)c1ccccc1 (stereo not drawn) returned Pf growth 48h inconclusive, LASV entry inh inactive, HCV inh inactive, Pf growth 96h inactive, Marburg entry inh inactive and HCMV antiviral inactive.
Screening OCCNCCCCOc1cccc(Br)c1 returned Pf growth 48h inconclusive, LASV entry inh inconclusive, HCV inh inactive, Pf growth 96h inconclusive, Marburg entry inh inconclusive and HCMV antiviral inactive.
CCOC(=O)N1CCN(C(=O)COC(=O)c2ccc(N(C)C)cc2)CC1 was read as LASV entry inh 2.51µM, HCV inh inactive, Marburg entry inh inactive and HCMV antiviral inactive.
COc1cccc(CN(Cc2ccco2)c2cnc(S(C)(=O)=O)nc2C(=O)Nc2cccc(Cl)c2C)c1 was read as LASV entry inh inactive, Marburg entry inh inconclusive and HCMV antiviral inactive.
For C/C(=N\NC(=O)c1cc(C)[nH]n1)c1cccs1 the results were Pf growth 48h inactive, LASV entry inh inconclusive, HCV inh inactive, Pf growth 96h inactive, Marburg entry inh inactive and HCMV antiviral inactive.
`C=CCn1c(-c2ccc(OC)cc2)csc1=Nc1c(C)n(C)n(-c2ccccc2)c1=O` gave LASV entry inh inactive, HCV inh inconclusive, Pf growth 96h 15µM, Marburg entry inh inactive and HCMV antiviral inconclusive.
CCOc1ccc(CCNC(=O)C2=C(C)C(=O)OC23CCCCC3)cc1 was read as LASV entry inh inactive, Marburg entry inh inactive and HCMV antiviral inactive.
`Cc1ccc(NC(=O)C(=O)NCCN2CCN(Cc3ccc([N+](=O)[O-])cc3)CC2)cc1` gave Pf growth 48h inactive, LASV entry inh inactive, HCV inh inconclusive, Pf growth 96h 0.47µM, Marburg entry inh inactive and HCMV antiviral inactive.
Cc1ccc(-n2nnnc2SCc2nnc(-c3ccccc3Br)o2)c(C)c1 was read as Pf growth 48h inconclusive, LASV entry inh inconclusive, HCV inh inconclusive, Marburg entry inh inconclusive and HCMV antiviral -64.
Screening CCOc1ccc(S(=O)(=O)Nc2cc(S(=O)(=O)N(CC)CC)ccc2N2CCCC2)cc1 returned Pf growth 48h 7.4µM, LASV entry inh inactive, HCV inh inconclusive, Pf growth 96h 1.3µM, Marburg entry inh inconclusive and HCMV antiviral inconclusive.
`Cc1noc(C)c1S(=O)(=O)N(CC(=O)Nc1ccc(C(F)(F)F)cc1)c1ccc(C(C)C)cc1` gave LASV entry inh inactive, Marburg entry inh inconclusive and HCMV antiviral inactive.
`CCc1ccc(C(=O)CSc2n[nH]c(-c3ccncc3)n2)cc1` gave LASV entry inh inactive, HCV inh inactive, Pf growth 96h 5.2µM, Marburg entry inh inactive and HCMV antiviral inactive.
CCc1ccc(NC(=O)c2ccc(F)c(S(=O)(=O)N(CC)c3ccccc3)c2)cc1 was read as Pf growth 48h 9.3µM, LASV entry inh inconclusive, HCV inh inconclusive, Pf growth 96h inconclusive, Marburg entry inh inconclusive and HCMV antiviral inactive.
Screening COc1cc(C2c3cc4c(cc3CC3COC(=O)C32)OCO4)cc(OC)c1O (stereo not drawn) returned LASV entry inh inconclusive, HCV inh inconclusive, Marburg entry inh inconclusive and HCMV antiviral -90.2.
Screening CNC(=O)C1CCC(Cn2c(=O)c3sccc3n(CC(=O)NCc3ccc(C)cc3)c2=O)CC1 (stereo not drawn) returned LASV entry inh inactive and HCMV antiviral inactive.
`CCOc1ccc(N(C(=O)CNC(=O)c2ccco2)C(C(=O)NC2CCCC2)c2ccncc2)cc1` (stereo not drawn) gave Pf growth 48h inactive, LASV entry inh inactive, HCV inh inactive, Pf growth 96h inactive, Marburg entry inh inactive and HCMV antiviral inactive.
`COc1ccccc1N=c1scc(-c2ccc(S(=O)(=O)N3CCCC3)cc2)n1C` gave LASV entry inh inconclusive and HCMV antiviral -97.
CC(NC(=O)CN1CCN(C(=O)c2cccs2)CC1)c1ccc(F)cc1F (stereo not drawn) was read as HCV inh inactive and HCMV antiviral inactive.
`COc1ccccc1CNc1nc(NCc2cccc(OC)c2OC)c2sccc2n1` gave HCMV antiviral -83.
For Cc1nnc(NC(=O)c2sc3ccccc3c2Cl)s1 the results were Pf growth 48h inactive, LASV entry inh 12µM, HCV inh inactive, Pf growth 96h inactive, Marburg entry inh inconclusive and HCMV antiviral inactive.
Screening O=C1CN=C(c2ccc(Br)cc2)c2c(sc3c2CCCC3)N1CCN1CCCCC1 returned Pf growth 48h inconclusive, HCV inh inactive, Pf growth 96h inactive and HCMV antiviral -97.
`CC1(C(=O)O)CCCN1C(=O)c1cccc(C(F)(F)F)c1` (stereo not drawn) gave HCMV antiviral inactive.
For O=C(CSc1nnc(COc2ccccc2)n1Cc1ccco1)c1ccc(F)cc1 the results were Pf growth 48h 12µM, LASV entry inh inactive, HCV inh inactive, Pf growth 96h 13µM, Marburg entry inh inactive and HCMV antiviral inactive.
Screening COc1cccc(-c2cc3c(Nc4cccc(NC(C)=O)c4)nccc3n2C)c1 returned HCMV antiviral inactive.
`CN1CCN(c2ccccc2NC(=O)C(Cc2ccccc2)n2cccc2)CC1` (stereo not drawn) gave Pf growth 48h 10µM, HCV inh inactive, Pf growth 96h inconclusive and HCMV antiviral inactive.
c1ccc(OCCNc2ccn3nc(-c4ccc(OCCN5CCOCC5)cc4)cc3n2)cc1 was read as HCMV antiviral inactive.
`C=CCn1c(=NC(=O)c2ccc(S(=O)(=O)N3CCCc4ccccc43)cc2)sc2cc(S(N)(=O)=O)ccc21` gave Pf growth 48h 5.22µM, LASV entry inh inactive, HCV inh inconclusive, Pf growth 96h 4.65µM, Marburg entry inh inconclusive and HCMV antiviral inactive.
`COc1ccc(OC)c(Nc2nc(-c3sc(C)nc3C)cs2)c1` gave Pf growth 48h 15µM, LASV entry inh inconclusive, HCV inh inconclusive, Pf growth 96h inactive, Marburg entry inh inconclusive and HCMV antiviral inactive.
`COCC(=O)N1CCC(Oc2ccc(C(=O)NCc3cnc(C)cn3)cc2)CC1` gave Pf growth 48h inactive, LASV entry inh inactive, HCV inh inactive, Pf growth 96h inconclusive, Marburg entry inh inactive and HCMV antiviral inactive.
For COCCNC(=O)c1cnn(-c2cccc(C)c2)c1-n1cccc1 the results were LASV entry inh inactive and HCMV antiviral active.
Screening Cc1ccc(S(=O)(=O)N2CCCCC2)cc1C(=O)OCC(=O)N1c2ccccc2NC(=O)C1(C)C returned LASV entry inh inactive, HCV inh 11.2µM, Marburg entry inh inconclusive and HCMV antiviral inactive.
